VCAM1 pot = TNF alpha stimulated VCAM1 expression potentiation; HUVEC TNFa-stimulated VCAM-1 immunofluorescence, high-content imaging; scaled per plate to unstimulated/TNFa-only wells; activation, % at 2 µM; hit rate 0.19% among 93,000; AID 808;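 active means activation above the screen mean plus 3 SD, with well images confirming the hit on visual review, cut at about 28% in these data, passing the limit was not always enough; inconclusive means activation above that limit but images do not confirm it; inactive means activation not above that limit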;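 further: signal is the number of cytoplasmic VCAM-1 stained grains per positive cell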
VCAM1 pot conf = enhancers of VCAM1 induction in HUVEC – imaging, triplicate retest, confirmation; HUVEC TNFa-stimulated VCAM-1 immunofluorescence imaging; shares compounds with VCAM1 pot; activation, % at 2 µM; 230 tested, under 10 active; AID 1034;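 active means activation above 30% in triplicate retests at 2 µM, then confirmed by visual review of the well images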;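 further: scaled per plate between unstimulated and TNFa-stimulated DMSO control wells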
Starred values were filed as active, the others as inactive; ? = inconclusive. The full list was thinned out, with hits kept by preference.

SMILES	VCAM1 pot	others
COc1ccc(CN2CCN(S(=O)(=O)c3ccccc3)CC2)c(OC)c1	6
CCN(CC)C(=O)N1CCC(NC(=O)c2ccc(C(C)(C)C)cc2)CC1	2
CCOC(=O)Nc1ccc2c(c1)OCO2	-2
CC(=O)c1ccc(C(C)(C)c2ccc(C(C)=O)s2)s1	13
CNC(=S)N1N=C(c2ccc(Br)cc2)CC1c1ccc(Br)cc1 (stereo not drawn)	69*	VCAM1 pot conf=0
O=C(C1CCCN(S(=O)(=O)Cc2ccccc2)C1)N1CCCCC1 (stereo not drawn)	10
COc1ccccc1-c1nnc(SC2CCc3ccccc3NC2=O)s1 (stereo not drawn)	13
Cc1ccc(NC(=O)CC2COc3ccccc3O2)cc1 (stereo not drawn)	-1
CCOC(=O)C1C(=O)NC(N2CCCCC2)=NC1c1ccco1 (stereo not drawn)	-97
CCC(=O)Nc1sc2c(c1C(N)=O)CCC2	114*	VCAM1 pot conf=-8
Fc1ccc(CSc2ncnc3sc4c(c23)CCCC4)cc1	42
N=C1C(=O)OCC1c1cc(Cl)ccc1NC(=O)Nc1ccccc1 (stereo not drawn)	-2
O=C(CN1CCN(CCO)CC1)Nc1ccccc1	10
CCOC(=O)c1nnn(CC(=O)N2N=C(c3cccc4ccccc34)CC2c2ccccc2)c1C(=O)OCC (stereo not drawn)	-34
Cn1cnnc1SCC(=O)Nc1ccccc1C(=O)NC1CC1	36*	VCAM1 pot conf=-13
CN(CC(=O)Nc1nc2ccccc2s1)S(=O)(=O)c1ccccc1	16
CCCOC(=O)C1C2C=C[C@]3(CN(CCc4ccccc4)C(=O)[C@H]13)O2 (stereo partly drawn)	-93
CCN(CC)S(=O)(=O)c1ccc(C(=O)NCCCN=C2NS(=O)(=O)c3ccccc32)cc1	-48
COc1ccccc1-n1cnc2cc(NS(=O)(=O)c3ccc(Br)cc3)ccc21	0
O=C(Nc1ccc(-c2cc3ccccc3oc2=O)c(Cl)c1)c1cccnc1	-8
Cc1ccc(S(=O)(=O)NCC(c2ccccc2)N2CCN(CCC#N)CC2)cc1 (stereo not drawn)	-2
Cc1nc2ccccc2n1CC(O)COCC1CC=CCC1 (stereo not drawn)	?	VCAM1 pot conf=-13
CC(C)(C)OC(=O)N1CC(O)CC1C(=O)OCC(=O)c1ccccc1 (stereo not drawn)	21
Cc1ccc(C)n1NC(=O)c1ccccc1O	-8
Oc1ccc(-n2cnnn2)cc1	-5
SMILES	VCAM1 pot	others
Cc1nonc1NCn1nnc2ccccc21	0
CCOC(=O)c1cc(NC(=O)c2c(C)noc2C)cc(C(=O)OCC)c1	1
CC1(C(=O)O)Cc2ccccc2C(=O)O1 (stereo not drawn)	-6
CCOc1cc(NC(=O)c2ccccn2)c(OCC)cc1NC(=O)CC(C)C	-9
CCN1C(=O)/C(=C/C=C2/SCCN2C)SC1=S	4
O=C(CSc1nc2c(cnn2-c2ccccc2)c(=O)[nH]1)c1ccc(Cl)cc1	-5
CC(C)(C)C(=O)/C(=C\c1cccc([N+](=O)[O-])c1)n1cncn1	-90
CC(C)N(CCc1ccncc1)C(=O)Nc1ccc(Cl)c(Cl)c1	38*	VCAM1 pot conf=-3
COc1ccc(S(=O)(=O)NCC2CCC(C(=O)N3CCC4(CC3)OCCO4)CC2)cc1 (stereo not drawn)	?	VCAM1 pot conf=-17
COc1ccc([C@H]2[C@@H](C#N)[C@H](C#N)N3CCCN23)cc1	35
CCCCCn1c(CCC(=O)Oc2ccccc2OC)nc2c1c(=O)[nH]c(=O)n2CCCC	2
CCOC(=O)C(NC(C)=O)(Nc1ccc(S(=O)(=O)Nc2ccncn2)cc1)C(F)(F)F (stereo not drawn)	0
Cc1cc(N2C(=O)C(=O)/C(=C(/O)c3ccc(F)cc3)C2c2ccc(F)cc2)no1 (stereo not drawn)	6
N#Cc1ccc(-n2c(-c3ccccc3)nnc2-c2ccccc2)cc1C#N	52*	VCAM1 pot conf=-11
CCOc1ccc(Oc2ccc(-c3nnc(-c4ccccc4)o3)cc2[N+](=O)[O-])cc1	-3
O=C(NCCCCNC(=O)c1cccnc1)c1cccnc1	?	VCAM1 pot conf=-12
COCCSc1nnc(NC(=O)CSCc2ccccc2)s1	20
O=C(COC(=O)Cc1cccc(C(F)(F)F)c1)NCC1CCCO1 (stereo not drawn)	2
COC(=O)C(NC(=O)c1ccc(C)cc1)(Nc1cccc(C)n1)C(F)(F)F (stereo not drawn)	-17
CC(C)(C)NC(=O)CN(C(=O)Cn1nnc(-c2ccccc2F)n1)c1cccc2c1CCCC2	4
CCCn1nnnc1NC(=O)c1cccs1	-6
CC1CN(C(NC(=O)C(C)(C)C)C(Cl)(Cl)Cl)CC(C)O1 (stereo not drawn)	2
Cc1ccc(-c2nnc(SCC(C)C)n2C)cc1	-8
Cc1nnc(NC(=O)CSc2nccn2C)s1	6
Cc1cc(C)n(-c2ccc(C(=O)Oc3ccc4c(c3)OCO4)cc2)n1	23
SMILES	VCAM1 pot	others
CN(C)CCCN1C(=O)C(=O)/C(=C(/O)c2ccc3c(c2)OCO3)C1c1ccccn1 (stereo not drawn)	-8
CCN1CCN(S(=O)(=O)c2cc(OC)ccc2OC)CC1	64*	VCAM1 pot conf=-4
Cc1ccc(-c2csc3n[nH]c(=S)n23)cc1	-4
CCC1(COC(NC(=O)c2cccnc2)(C(F)(F)F)C(F)(F)F)COC1	4
O=C(CCNS(=O)(=O)c1ccc(Cl)cc1)N1CCC2(O)CCCCC2C1 (stereo not drawn)	-3
CN(CC(=O)NCc1ccncc1)S(=O)(=O)c1ccc(F)cc1	-100
CCOC(=O)C1=NN(c2ccc(Cl)cc2)C(c2ccccc2)CC1=O (stereo not drawn)	-26
Cc1nc(CC(=O)O)c(-c2ccccc2)s1	-5
CCc1nc(C)cn1S(=O)(=O)c1cc(C)c(OC)c(C)c1C	-8
CC(C)n1c(CN2CCN(C)CC2)nc2c1c(=O)n(C)c(=O)n2C	-1
CC(=O)Nc1cc(C(=O)N2CCN(C)CC2)ccc1Sc1ccc(C)cc1	-8
COc1ccc(C(=O)/C(C)=N/O)cc1OC	-5
COc1ccc2oc(=O)c(C(=O)NCc3cccnc3)cc2c1	15
COc1ccc(N/C(=N\c2nc(C)cc(C)n2)NC(=O)C(C)C)cc1OC	3
CCN(CC)CC(C(=O)N(CC)CC)P(=O)(c1ccccc1)c1ccccc1 (stereo not drawn)	-6
c1ccc(CSc2nnc(-c3ccncc3)o2)cc1	58*	VCAM1 pot conf=-13
CCOC(=O)c1cnc2nc(COc3ccccc3)[nH]n2c1=O	-6
CC(C)C(=O)Nc1nc2c(ncn2C2CC(O)C(CO)O2)c(=O)[nH]1 (stereo not drawn)	30*	VCAM1 pot conf=-7
O=C(CN(C(=O)Cn1nnc(-c2cccs2)n1)c1ccc2c(c1)OCCO2)NC1CCCCC1	56*	VCAM1 pot conf=-18
CCOC(=O)N1CCN(C(=O)C2CCC(CNS(=O)(=O)c3ccccc3)CC2)CC1 (stereo not drawn)	-10
O=C(Cc1ccccc1)Nc1cccc(N2CCCC2)c1	38
Cc1ccc(NCc2nnc(SCC(=O)N(Cc3ccccc3)C(C)(C)C)o2)c(C)c1	-5
N=c1nc(SCCC(=O)O)ss1	-4
Cc1ncoc1C(=O)Nc1ccc2c(c1)OCCO2	81*	VCAM1 pot conf=-10
COc1cc(NC(=O)NCCN2CCN(c3ccc(Cl)cc3)CC2)ccc1C	-1
COc1ccccc1C(=O)Nc1ccc2c(c1)nc(CN1CCN(C(C)=O)CC1)n2C	-90
O=C(CSc1cccs1)Nc1ccc2ccccc2c1	12

Compound activity as filed in PubChem BioAssay.
